Assay results published in PubChem BioAssay (NCATS).
Several values for one entry are separate records, joined by “and”; a condition that tells them apart may be missing. Equal values may be shown once. Results filed as inconclusive are left out. Entries that show only a call come without a potency. Activity calls are given as the source filed them. Unless noted, calls come from the whole dose curve; as a rule, active = well fitted curve in the direction sought with a large enough effect; inconclusive = small, poorly fitted or top-dose-only effect, or another doubt; inactive = no such curve, though single readings can be large; an effect the other way counts as inactive or inconclusive.

Assays:
[1] = test system: Zika virus NS2B-NS3 protease; assay: Primary screen GU AMC qHTS for Zika virus inhibitors (AID 1347154); note: nearly all actives have a fitted effect of over 70% in size
Outline: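 Fluorogenic AMC-substrate cleavage by noncovalent NS2B-NS3 protease complex (25 nM, pH 8.0 Tris buffer with Tween 20) followed for 15 minutes at room temperature (~20% conversion). Percent inhibition from ex340/em450 signal change, fitted by 4-parameter Hill equation.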

[2] = Primary qHTS for small molecule stabilizers of the endoplasmic reticulum resident proteome: Secreted ER Calcium Modulated Protein (SERCaMP) assay (AID 1508630)
Outline: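 The SH-SY5Y reporter protocol was run at 3 concentrations up to 38.3 uM (primary) or 11 concentrations (follow-up): 16 h compound, 100 nM thapsigargin for 4 h, then extracellular luciferase luminescence.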

[3] = qHTS for inhibitors of Rabies Virus screened against the NCATS CANVASS Library (AID 1347402; calls by dose curve)
[4] = target: Glucocorticoid receptor (Homo sapiens) (UniProt P04150); assay: GR-GFP Redistribution (AID 450;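 active = compounds whose dose series gives a full or clear partial fitted curve of increased nuclear translocation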; note: potency is the fitted concentration of half-maximal effect); settings: U2OS GR-GFP nuclear translocation, laser cytometry, 2 h
[5] = target: Mitogen-activated protein kinase 10 (Mus musculus) (UniProt Q61831); assay: JNK3 AlphaScreen Assay (AID 530; active = well fitted curve in either direction with a large enough effect, not every such curve was filed as active;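 note: kinase came from lysate of stimulated human HepG2 cells; signal reports phosphorylation of biotinylated GST-cJun 1-79 at Ser73 with 10 µM ATP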)
Outline: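 Kinase buffer: 20 mM Tris-HCl pH 7.6, 10 mM MgCl2, 1 mM DTT, 0.1 mM Na3VO4, 0.01% Tween-20; ATP 10 uM. Substrate biotin-GST-cJun(1-79), enzyme from activated HepG2 lysates. Detection by Ser73 phospho-antibody AlphaScreen.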

[6] = target: Cytochrome P450 2C9 (Homo sapiens) (UniProt P11712); assay: qHTS Assay for Inhibitors and Substrates of Cytochrome P450 2C9 (AID 883); note: nearly all actives have a fitted effect of over 60% in size; note: potency is the fitted concentration of half-maximal effect
Outline: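 Luminescent read-out of deoxyluciferin hydroxylation, normalized to 57uM sulphaphenazole (AC100). Reaction: 10nM enzyme, 100uM Luciferin-H (equal to KM), 25mM KPO4, 10 min compound preincubation, then 60 min with NADPH regeneration, both at 37C.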

[7] = target: DNA dC->dU-editing enzyme APOBEC-3G (Homo sapiens) (UniProt Q9HC16); assay: qHTS for inhibitors of Vif-A3G interactions: Validation (AID 588379)
Outline: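 Yellow fluorescence (Ex 488, Em 500-530) of Vif-coexpressing HeLa A3G-eYFP cells, scanned by Acumen cytometer, reports blocked A3G degradation. Cells plated at 700/well overnight at 37 deg C before compound addition, then a further overnight compound incubation at 37 deg C.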

[8] = target: Nuclear receptor subfamily 1 group I member 3 (Homo sapiens) (UniProt Q14994); assay: Primary qHTS for antagonist of constitutive androstane receptor (CAR) against the NCATS DSHEA and TCM libraries (AID 1794836);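 note: HepG2 cells stably expressing hCAR with CYP2B6 luciferase reporter stimulated by CITCO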
Outline: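 Antagonist mode: CAR reporter luminescence (ONE-Glo) in HepG2-CYP2B6-hCAR cells stimulated with 48 uM CITCO (final) over 24 h at 37 C, compounds titrated; viability read first by CellTiter-Fluor fluorescence.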

[9] = qHTS profiling of the MIPE4 collection as inhibitors of Plasmodium falciparum (3D7) proliferation (AID 743344; call rule not given here); settings: P. falciparum 3D7 in erythrocytes, SYBR Green DNA fluorescence, 72 h; at 28.5 µM (top of the series) unless noted
Outline: (§1)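 Parasite DNA was quantified by SYBR Green I fluorescence (ex 485, em 535 nm) after overnight lysis in saponin/Triton buffer at room temperature. Cultures at 0.3% parasitemia and 2.5% hematocrit were first exposed to compound for 72 h at 37 C; signals were normalised to artemisinin (0.29 uM) and vehicle wells.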

[10] = qHTS profiling of the MIPE4 collection as inhibitors of Plasmodium falciparum (DD2) proliferation (AID 743345; call rule not given here); settings: P. falciparum Dd2 in erythrocytes, SYBR Green DNA, 72 h; at 28.5 µM (top of the series) unless noted
Outline: as §1

[11] = qHTS profiling of the MIPE4 collection as inhibitors of Plasmodium falciparum (DD2) proliferation (Rep 2) (AID 743346; call rule not given here); settings: P. falciparum Dd2 in erythrocytes, SYBR Green DNA, 72 h; at 28.5 µM (top of the series) unless noted
Outline: as §1

[12] = qHTS profiling of the MIPE4 collection as inhibitors of Plasmodium falciparum (HB3) proliferation (AID 743347; call rule not given here); settings: P. falciparum HB3 in erythrocytes, SYBR Green DNA, 72 h; at 28.5 µM (top of the series) unless noted
Outline: as §1

[13] = Confirmatory qHTS for VERO E6 Cytotoxicity Assay: Counterscreen for SARS-CoV-2 CPE Assay (AID 1508605; calls by dose curve; note: nearly all actives have a fitted effect of over 60% in size)
[14] = Counterscreen qHTS for small molecule stabilizers of the endoplasmic reticulum resident proteome: GLuc-NoTag assay (AID 1508627);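 note: SH-SY5Y cells given compound then 100 nM thapsigargin to empty ER calcium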
Outline: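 Counterscreen line: SH-SY5Y-GLuc-NoTag cells, treated with compound 19 hr before a 4 hr, 100 nM thapsigargin calcium depletion. Secreted Gaussia luciferase in the medium was measured by luminescence after coelenterazine was added (0.07x final), with cells unlysed.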

[15] = Confirmatory qHTS for small molecule stabilizers of the endoplasmic reticulum resident proteome: Secreted ER Calcium Modulated Protein (SERCaMP) assay (AID 1508628); note: nearly all actives have a fitted effect of over 40% in size; note: potency is the fitted concentration of half-maximal effect
Outline: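 GLuc-SERCaMP-expressing SH-SY5Y cells, pretreated 16 h with compound, are challenged with thapsigargin to empty ER calcium stores; after 4 h, coelenterazine is added directly to the medium and luminescence is imaged.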

[16] = Cell Viability qHTS for small molecule stabilizers of the endoplasmic reticulum resident proteome (AID 1508629); settings: cell viability counter-screen, 100 nM thapsigargin for final 4 h;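 note: human SH-SY5Y neuroblastoma cells carrying the GLuc-SERCaMP reporter; compound exposure about 46 h in total before the viability read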
[17] = Confirmatory qHTS for activators (rescue) of SARS-CoV-2 Cytopathic Effect (CPE) (AID 1508606; calls by dose curve; note: potency is the fitted concentration of half-maximal effect; nearly all actives have a fitted effect of over 70% in size)
[18] = qHTS for differential inhibitors of proliferation of Plasmodium falciparum line D10 (AID 1877);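 note: potency is the fitted concentration of half-maximal effect; parasites grown with compound for 72 h before DNA staining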
[19] = Confirmation and Secondary Assay for Modulators of Hemoglobin Beta Chain Splicing at IVS2 654 locus (AID 910);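 note: HeLa cells stably carrying EGFP split by mutant beta-globin IVS2-654 intron; per-well total GFP intensity by laser scanning cytometry after 2-day treatment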
Outline: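 Readout: per-well total peak green fluorescence (488 nm ex, 500–520 nm em) from objects 5–250 µm, reflecting correct splicing of an EGFP-654 reporter. Compounds were applied for 2 days at 37 °C to overnight-plated HeLa EGFP-654 cells; controls were DMSO and 500 nM IVS2-654 PNA.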

[20] = Confirmation and Secondary Assay for Modulators of Hemoglobin Beta Chain Splicing at IVS2 705 locus (AID 930);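 note: HeLa cells stably expressing the EGFP-705 splicing reporter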
Outline: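 HeLa cells stably carrying EGFP interrupted by mutant beta-globin IVS2-705 intron (CMV-driven) were seeded at 500 cells/well, treated next day with compound for 2 days at 37C; corrected splicing restores EGFP, read as total peak GFP intensity per well.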

Chain of Nuclear receptor subfamily 1 group I member 3 (Homo sapiens) (Q14994 whole entry, looked up): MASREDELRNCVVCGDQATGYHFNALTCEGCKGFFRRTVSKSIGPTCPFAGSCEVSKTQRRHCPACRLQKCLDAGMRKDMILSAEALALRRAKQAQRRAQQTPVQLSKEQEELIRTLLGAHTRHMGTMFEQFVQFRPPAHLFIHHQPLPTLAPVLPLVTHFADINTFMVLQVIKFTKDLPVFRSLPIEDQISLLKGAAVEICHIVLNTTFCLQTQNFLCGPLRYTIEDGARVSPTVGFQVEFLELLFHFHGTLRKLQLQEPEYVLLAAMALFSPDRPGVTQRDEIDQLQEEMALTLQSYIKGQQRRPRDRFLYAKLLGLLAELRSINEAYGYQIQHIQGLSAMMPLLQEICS
Chain of Glucocorticoid receptor (Homo sapiens) (P04150 whole entry, looked up): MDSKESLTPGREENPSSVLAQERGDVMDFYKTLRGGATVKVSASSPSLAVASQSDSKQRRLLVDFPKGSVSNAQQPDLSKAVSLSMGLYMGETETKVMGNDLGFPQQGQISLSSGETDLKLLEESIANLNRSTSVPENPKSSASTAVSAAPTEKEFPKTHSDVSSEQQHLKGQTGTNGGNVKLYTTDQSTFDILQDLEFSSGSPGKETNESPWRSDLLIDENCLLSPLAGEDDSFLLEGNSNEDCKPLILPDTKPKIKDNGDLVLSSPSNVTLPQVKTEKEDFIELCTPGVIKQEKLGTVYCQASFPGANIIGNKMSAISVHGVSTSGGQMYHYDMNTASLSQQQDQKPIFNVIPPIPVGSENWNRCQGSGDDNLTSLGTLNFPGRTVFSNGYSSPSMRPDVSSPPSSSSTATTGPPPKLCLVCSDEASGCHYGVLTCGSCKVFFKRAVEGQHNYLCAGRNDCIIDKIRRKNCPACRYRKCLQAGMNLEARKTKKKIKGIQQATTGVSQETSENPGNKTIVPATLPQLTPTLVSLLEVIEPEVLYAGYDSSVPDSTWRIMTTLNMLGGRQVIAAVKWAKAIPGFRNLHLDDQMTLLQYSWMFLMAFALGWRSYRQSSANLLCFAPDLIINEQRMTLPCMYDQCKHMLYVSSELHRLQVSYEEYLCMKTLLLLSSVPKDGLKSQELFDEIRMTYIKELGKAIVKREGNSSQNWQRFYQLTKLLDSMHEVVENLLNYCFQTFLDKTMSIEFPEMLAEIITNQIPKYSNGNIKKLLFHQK
Chain of DNA dC->dU-editing enzyme APOBEC-3G (Homo sapiens) (Q9HC16 whole entry, looked up): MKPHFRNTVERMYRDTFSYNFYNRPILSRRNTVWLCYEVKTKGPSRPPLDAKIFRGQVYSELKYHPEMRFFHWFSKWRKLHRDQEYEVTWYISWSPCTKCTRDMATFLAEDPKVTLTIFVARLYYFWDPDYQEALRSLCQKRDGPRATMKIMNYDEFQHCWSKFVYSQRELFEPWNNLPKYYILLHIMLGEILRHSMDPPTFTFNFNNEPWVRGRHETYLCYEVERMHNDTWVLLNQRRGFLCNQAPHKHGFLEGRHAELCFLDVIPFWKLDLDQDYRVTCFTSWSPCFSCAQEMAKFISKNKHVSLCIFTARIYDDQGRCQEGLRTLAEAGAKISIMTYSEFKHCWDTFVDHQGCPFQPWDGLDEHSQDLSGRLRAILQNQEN
Chain of Cytochrome P450 2C9 (Homo sapiens) (P11712 whole entry, looked up): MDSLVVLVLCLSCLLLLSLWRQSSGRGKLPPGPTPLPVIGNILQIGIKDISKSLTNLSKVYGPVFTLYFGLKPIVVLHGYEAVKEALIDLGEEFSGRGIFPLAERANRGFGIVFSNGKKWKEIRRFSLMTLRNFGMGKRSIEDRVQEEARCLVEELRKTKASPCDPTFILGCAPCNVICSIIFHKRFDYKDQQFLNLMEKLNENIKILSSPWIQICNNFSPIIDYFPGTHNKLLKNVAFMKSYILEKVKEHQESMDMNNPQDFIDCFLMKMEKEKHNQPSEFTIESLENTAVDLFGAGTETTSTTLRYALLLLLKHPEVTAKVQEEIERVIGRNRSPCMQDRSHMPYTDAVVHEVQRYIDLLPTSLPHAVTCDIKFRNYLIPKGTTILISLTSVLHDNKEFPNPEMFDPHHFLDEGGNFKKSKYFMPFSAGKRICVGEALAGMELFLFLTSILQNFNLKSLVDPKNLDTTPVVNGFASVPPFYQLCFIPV

## COc1ccc2[nH]c3c(c2c1)CCNC3C (stereo unspecified)
[1]
  Potency: inactive
[2]
  Potency: inactive

## O=C(O)Cc1c[nH]c2ccccc12
[3]
  outcome: inactive

## CC1=C(O)C(=O)[C@@H]2O[C@@H]2C1=O
[1]
  Potency: inactive
[2]
  Potency: inactive

## C[N+]1([O-])CCC[C@@H]1c1cccnc1 (stereo partly specified)
[1]
  Potency: inactive
[2]
  Potency: inactive

## C[C@H]1CC[C@@H]2N(C1)C[C@H]1[C@@H]3C[C@H]4[C@@H](CC(=O)[C@H]5C[C@@H](O)CC[C@@]54C)[C@@H]3CC[C@H]1[C@]2(C)O
[1]
  Potency: inactive

## CN(C)Cc1c[nH]c2ccccc12
[4]
  Potency: > 20.6 µM (inactive) and > 46 µM (inactive)
[5]
  outcome: inactive
[6]
  Potency: inactive
[7]
  Potency: inactive
[1]
  Potency: inactive
[3]
  outcome: inactive

## O=c1cc(-c2ccc(O)c(O)c2)oc2cc(O[C@@H]3O[C@H](CO)[C@@H](O)[C@H](O)[C@H]3O)cc(O)c12
[3]
  outcome: inactive

## CCCCCCCCCCCC(=O)OCC(O)CO (stereo unspecified)
[8]
  Potency: inactive

## Cc1cn([C@@H]2C[C@@H](O)[C@H](CO)O2)c(=O)[nH]c1=O
[9]
  parasite growth, % of DMSO control: 93.3%
[10]
  parasite growth remaining, % of DMSO control (lower = more inhibition): 92.6%
[11]
  parasite growth, % of control (lower = inhibition): 94.9%
[12]
  growth, % of control: 59.6%

## C[N+](C)(C)CCO
[8]
  Potency: inactive

## CCCCCCCC(=O)O
[8]
  Potency: inactive

## COC(=O)C[C@](O)(CCCC(C)(C)O)C(=O)O[C@@H]1C(OC)=C[C@]23CCCN2CCc2cc4c(cc2[C@H]13)OCO4
[9]
  parasite growth, % of DMSO control: 70%
[10]
  parasite growth remaining, % of DMSO control (lower = more inhibition): 85.8%
[11]
  parasite growth, % of control (lower = inhibition): 67.1%
[12]
  growth, % of control: 76.2%

## CC(=O)O[C@H]1C[C@@H]2CC[C@H]3[C@H]4C[C@H]([N+]5(C)CCCCC5)[C@@H](OC(C)=O)[C@@]4(C)CC[C@@H]3[C@@]2(C)C[C@H]1[N+]1(C)CCCCC1
[9]
  parasite growth, % of DMSO control: 73.3%
[10]
  parasite growth remaining, % of DMSO control (lower = more inhibition): 88%
[11]
  parasite growth, % of control (lower = inhibition): 58.4%
[12]
  growth, % of control: 72.7%

## O=S(=O)(c1cccc2c(Cl)cccc12)N1CCCNCC1
[13]
  Potency: inactive

## CN1C2CCC1CC(OC(=O)C1CCC(C(=O)OC3CC4CCC(C3)N4C)(c3ccccc3)c3ccccc31)C2 (stereo unspecified)
[14]
  Potency: inactive
[15]
  Potency: 4.47 µM (active)
[16]
  max response: -2.96% (inactive)

## O=S(=O)(c1cccc2c(I)cccc12)N1CCCNCC1
[13]
  Potency: inactive

## CN(C)CCCN1c2ccccc2CCc2ccccc21
[13]
  Potency: inactive

## Cc1ccccc1O
[5]
  outcome: inactive

## OCCCNc1cc(-c2ccnc(Nc3cccc(Cl)c3)n2)ccn1
[17]
  Potency: 5.62 µM (active)

## CC(=O)[C@H]1CC[C@H]2[C@@H]3CCC4=CC(=O)CC[C@]4(C)[C@H]3CC[C@]12C
[18]
  Potency: 12.6 µM (active)
[9]
  parasite growth, % of DMSO control: 38.5%
[10]
  parasite growth remaining, % of DMSO control (lower = more inhibition): 85%
[11]
  parasite growth, % of control (lower = inhibition): 30.4%
[12]
  growth, % of control: 31%

## Clc1ccc2c(c1)N=C(N1CCNCC1)c1ccccc1N2
[13]
  Potency: inactive

## OC[C@@H]1[C@@H](O)[C@H](O)[C@H]2[C@@H](O)CCN21
[14]
  Potency: inactive
[15]
  Potency: inactive

## CC(C)(O)C1OC2CCC3(C)C(O)(CCC4Cc5c([nH]c6ccccc56)C43C)C2=CC1=O (stereo unspecified)
[14]
  Potency: inactive
[15]
  Potency: 28.2 µM (active)
[16]
  max response: 28.4% (inactive)

## Cc1ccc(C(=O)Nc2cccc(C(F)(F)F)c2)cc1Nc1nc(-c2cccnc2)nc2c1cnn2C
[17]
  Potency: 1.41 µM (active)

## C=C1C(=O)[C@@]23C(CC[C@@H]1[C@H]2O)[C@@]12CO[C@]3(O)[C@@H](O)[C@@H]1C(C)(C)CC[C@@H]2O (stereo partly specified)
[17]
  Potency: 10 µM (active)

## OC1(c2ccc(Cl)cc2)CCN(Cc2c[nH]c3ccccc23)CC1
[6]
  Potency: inactive
[18]
  Potency: 10 µM (active)

## CCN1C[C@]2(C)CC[C@H](OC)[C@@]34[C@H]1C1(OCO[C@@]15C[C@H](OC)C1C[C@]3(O)C5[C@H]1OC)[C@@H](O)[C@H]24
[2]
  Potency: inactive

## CN1C(=O)C[C@H](C(=O)N[C@@H](Cc2cnc[nH]2)C(=O)N2CCC[C@@H]2C(N)=O)NC1=O
[9]
  parasite growth, % of DMSO control: 86%
[11]
  parasite growth, % of control (lower = inhibition): 70.2%
[12]
  growth, % of control: 48.7%

## C=C1C2C[C@]3(C4CC5[C@@]6(C)CC[C@H](O)[C@@]5(C3CC2=O)C4[N+]([O-])(CC)C6)[C@@H]1O (stereo partly specified)
[2]
  Potency: inactive

## CN1CC(CO)=C[C@H]2c3cccc4[nH]cc(c34)C[C@H]21
[19]
  Potency: inactive
[20]
  outcome: inactive

## C=CC1CN2CCC1CC2C(O)c1ccnc2ccccc12 (stereo unspecified)
[19]
  Potency: inactive
[20]
  outcome: inactive

## C[N+](C)([O-])CCNc1ccc(NCC[N+](C)(C)[O-])c2c1C(=O)c1c(O)ccc(O)c1C2=O
[9]
  parasite growth, % of DMSO control: 49%
[11]
  parasite growth, % of control (lower = inhibition): 41.1%
[12]
  growth, % of control: 60.6%

## C=CCSSCC=C
[19]
  Potency: inactive
[20]
  outcome: inactive

## CC(C)[C@H](CO)Nc1nc(Nc2cccc(Cl)c2)c2ncn(C(C)C)c2n1
[6]
  Potency: 7.94 µM (active)

## Clc1ccc(COC(Cn2ccnc2)c2ccc(Cl)cc2Cl)c(Cl)c1 (stereo unspecified)
[4]
  Potency: > 20.6 µM (inactive)
[19]
  Potency: inactive
[20]
  outcome: inactive

## O=C1C[C@@H](c2ccc(O)cc2)Oc2cc(O)cc(O)c21
[10]
  parasite growth remaining, % of DMSO control (lower = more inhibition): 72.2%
[11]
  parasite growth, % of control (lower = inhibition): 56.8%

## O=C(O)CF
[19]
  Potency: inactive
[20]
  outcome: inactive

## CCCOc1ccc2[nH]cc(C3=CCNCC3)c2n1
[4]
  Potency: > 46 µM (inactive)
[5]
  outcome: inactive
[7]
  Potency: inactive
[14]
  Potency: inactive
[16]
  max response: 2.34% (inactive)

## C/C=C1/CN2CC[C@]34C(=C(C=O)[C@@H]1C[C@H]23)Nc1c(O)cccc14
[2]
  Potency: inactive

## C/C=C1/CN2CC[C@]34C(=C(C=O)[C@H]1C[C@@H]23)Nc1ccccc14
[7]
  Potency: inactive

## C[C@@]12CCC(OS(=O)(=O)O)C[C@@H]1CCC1C2CC[C@]2(C)C(=O)CCC12 (stereo partly specified)
[19]
  Potency: inactive
[20]
  outcome: inactive

## CN[C@@H](Cc1c[nH]c2ccccc12)C(=O)O
[7]
  Potency: inactive

## CNCC[C@H](Oc1ccc(C(F)(F)F)cc1)c1ccccc1
[18]
  Potency: 12.6 µM (active)
